The values that follow come from PubChem BioAssay (Tox21).

A number with no mark means an inactive call. The source made the active and inactive calls. Calls follow the shape of the dose curve; as a rule, active = well fitted curve in the direction sought with a large enough effect in the repeat runs; inconclusive = weak or mixed curves; inactive = flat fitted curve, though single readings scatter.
% is scaled to controls: 0 for no effect and ±100 for the full control effect.

The first experiment in a line: qHTS assay to test for compound auto fluorescence at 535 nm (green) in HepG2 cell free culture (AID 720686). The note with it: Cell-free medium, green autofluorescence 485/535 nm; series mostly up to 91.3 µM; fluorescence, % of fluorescein control: at the top concentration.
As for `CN(C)C(=O)NC1(c2ccccc2)CCN(CCC[C@]2(c3ccc(Cl)c(Cl)c3)CCCN(C(=O)c3ccccc3)C2)CC1`, the fluorescence, % of fluorescein control was 0.0302% [at 18.6 µM].

On to `CCCCOc1cc(C(=O)NCCN(CC)CC)c2ccccc2n1`, for which the fluorescence, % of fluorescein control is -0.0334% [at 18.6 µM].

For `COC(=O)N[C@H](C(=O)N[C@@H](Cc1ccccc1)[C@@H](O)CN(Cc1ccc(-c2ccccn2)cc1)NC(=O)[C@@H](NC(=O)OC)C(C)(C)C)C(C)(C)C`, the “fluorescence, % of fluorescein control” value was -0.173% [at 46 µM].

Take `COc1ccc(S(=O)(=O)Nc2nnc(CC(C)C)s2)cc1`: the call was inactive.

As for `CCN1CC(CCN2CCOCC2)C(c2ccccc2)(c2ccccc2)C1=O` (stereo unspecified), the “fluorescence, % of fluorescein control” value is -0.0277% [at 46 µM].

In the case of `NC/C=C/C(=O)O`, the “fluorescence, % of fluorescein control” value was 0.022% [at 46 µM].

`CCCCNC(=S)NCCCC`: the “fluorescence, % of fluorescein control” value was -0.0015%.

With `CCCOCCC`, the “fluorescence, % of fluorescein control” value was -0.0287%.

With `FC(F)(F)C(Cl)(Cl)Cl`, the “fluorescence, % of fluorescein control” value is -0.0156%.

Turning to `COc1ccccc1OCC(O)COC(N)=O` (stereo unspecified), the fluorescence, % of fluorescein control was -0.0199% [at 18.6 µM].

On to `O=Cc1ccc(F)c(Br)c1`, for which the “fluorescence, % of fluorescein control” value was 0.0979%.

As for `C=CCc1cc(OC)c(O)c(C(=O)NCCO)c1`, the “fluorescence, % of fluorescein control” value was 0.0094% [at 46 µM].

Take `C=CCCC=C`: the “fluorescence, % of fluorescein control” value is -0.02% [at 95.7 µM].

For the molecule `Cc1cc(NS(=O)(=O)c2ccc(N)cc2)nc(C)n1`, the “fluorescence, % of fluorescein control” value is -0.0223% [at 46 µM].

`COc1ccccc1N1CCN(CCCNc2cc(=O)n(C)c(=O)n2C)CC1`: the call was inactive.

Take `CCCCCCC`: the “fluorescence, % of fluorescein control” value is 0.0496% [at 95.7 µM].

As to `CCCCNc1cc(C(=O)O)cc(S(N)(=O)=O)c1Oc1ccccc1`, the fluorescence, % of fluorescein control is 0.0191% [at 18.6 µM].

For `CC(C)OC(C)C`, the “fluorescence, % of fluorescein control” value was 0.0809% [at 95.7 µM].

For `Cc1cc(S(=O)(=O)O)c(N)cc1Cl`, the “fluorescence, % of fluorescein control” value is -0.0129%.

Turning to `COc1cc(N)c(Cl)cc1C(=O)NC1CCN(Cc2ccccc2)CC1`, the fluorescence, % of fluorescein control was -0.0056% [at 18.6 µM].

Turning to `CCOC(=O)NCCC[Si](OCC)(OCC)OCC`, the “fluorescence, % of fluorescein control” value is 0.0624%.

For the molecule `CCN(O)CC`, the “fluorescence, % of fluorescein control” value is -0.223%.

On to `O=S(=O)(O)C(F)(F)F`, for which the “fluorescence, % of fluorescein control” value is -0.121%.

As to `Cc1cccc(C)c1NC(=O)CN1CCCCCC1`, the “fluorescence, % of fluorescein control” value is 0.0036% [at 46 µM].

Turning to `C=CC1CO1` (stereo unspecified), the “fluorescence, % of fluorescein control” value is -0.0216% [at 95.7 µM].

Take `C[C@]12C(=O)OC(=O)[C@H]1[C@H]1C=C[C@@H]2C1`: the “fluorescence, % of fluorescein control” value was 0.0292%.

As for `CCCCC1CCC(=O)O1` (stereo unspecified), the “fluorescence, % of fluorescein control” value is -0.0029%.

As to `C1CSCCS1`, the “fluorescence, % of fluorescein control” value is 0.025%.

For `CC(CNC1CCCCC1)OC(=O)c1ccccc1` (stereo unspecified), the fluorescence, % of fluorescein control was -0.0274% [at 18.6 µM].

Turning to `C=CC(C)(O)CC/C=C(\C)CCC=C(C)C` (stereo unspecified), the molecule was called inactive.

For the molecule `CCOc1ccccc1N`, the “fluorescence, % of fluorescein control” value was 0.161%.

As for `CCN[C@H]1CN(CCCOC)S(=O)(=O)c2sc(S(N)(=O)=O)cc21`, the fluorescence, % of fluorescein control was 0.0136% [at 18.6 µM].

For the molecule `C=CCCCCCCCCO`, the “fluorescence, % of fluorescein control” value is 0.0239%.

`O=C(C(Cl)Cl)N1CCOC12CCCCC2`: the “fluorescence, % of fluorescein control” value is -0.095%.

`CC(C)C1=CC2=CC[C@@H]3[C@](C)(CCC[C@@]3(C)C(=O)O)[C@H]2CC1`: the call was inactive.

For the molecule `CC1(C)O[C@@H]2C[C@H]3[C@@H]4CCC5=CC(=O)CC[C@]5(C)[C@@]4(F)[C@@H](O)C[C@]3(C)[C@]2(C(=O)CCl)O1`, the fluorescence, % of fluorescein control was 0.0501% [at 18.6 µM].

Another experiment is described as follows: qHTS assay to test for compound auto fluorescence at 460 nm (blue) in HepG2 cells (AID 720687). The note with it: autofluorescence 405/460 nm, 1 h; series mostly up to 91.3 µM; fluorescence, % of fluorescent control: at the top concentration. A digest of the protocol: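 Blue-channel autofluorescence (Ex/Em 405/460 nm, triamterene-equivalent) was measured after 1 hr compound exposure at 37 C, 5% CO2. Cells were HepG2, plated overnight at 37 C in MEM plus 10% FBS.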
Consider `CN(C)C(=O)NC1(c2ccccc2)CCN(CCC[C@]2(c3ccc(Cl)c(Cl)c3)CCCN(C(=O)c3ccccc3)C2)CC1`, for which the fluorescence, % of fluorescent control was -0.0586% [at 18.6 µM].

With `CCCCOc1cc(C(=O)NCCN(CC)CC)c2ccccc2n1`, the fluorescence, % of fluorescent control is -0.0681% [at 18.6 µM].

Take `CCN1CC(CCN2CCOCC2)C(c2ccccc2)(c2ccccc2)C1=O` (stereo unspecified): the “fluorescence, % of fluorescent control” value was 0.0098% [at 46 µM].

As to `NC/C=C/C(=O)O`, the “fluorescence, % of fluorescent control” value was -0.0107% [at 46 µM].

`CCCCNC(=S)NCCCC`: the “fluorescence, % of fluorescent control” value is -0.0755%.

In the case of `FC(F)(F)C(Cl)(Cl)Cl`, the “fluorescence, % of fluorescent control” value was 0.218%.

Consider `COc1ccccc1OCC(O)COC(N)=O` (stereo unspecified), for which the fluorescence, % of fluorescent control was 0.0352% [at 18.6 µM].

As to `O=Cc1ccc(F)c(Br)c1`, the “fluorescence, % of fluorescent control” value was 0.0129%.

`C=CCc1cc(OC)c(O)c(C(=O)NCCO)c1`: the “fluorescence, % of fluorescent control” value is -0.045% [at 46 µM].

As to `C=CCCC=C`, the “fluorescence, % of fluorescent control” value is 0.0514% [at 95.7 µM].

Consider `COc1ccccc1N1CCN(CCCNc2cc(=O)n(C)c(=O)n2C)CC1`, for which the result was inactive.

For `CCCCNc1cc(C(=O)O)cc(S(N)(=O)=O)c1Oc1ccccc1`, the fluorescence, % of fluorescent control was -0.0058% [at 18.6 µM].

As for `COc1cc(N)c(Cl)cc1C(=O)NC1CCN(Cc2ccccc2)CC1`, the fluorescence, % of fluorescent control is 0.034% [at 18.6 µM].

Take `CCOC(=O)NCCC[Si](OCC)(OCC)OCC`: the “fluorescence, % of fluorescent control” value was 0.0783%.

As to `O=S(=O)(O)C(F)(F)F`, the “fluorescence, % of fluorescent control” value was 0.0087%.

As for `Cc1cccc(C)c1NC(=O)CN1CCCCCC1`, the “fluorescence, % of fluorescent control” value was -0.0895% [at 46 µM].

Turning to `C=CC1CO1` (stereo unspecified), the “fluorescence, % of fluorescent control” value was 0.0314% [at 95.7 µM].

For the molecule `CCCCC1CCC(=O)O1` (stereo unspecified), the “fluorescence, % of fluorescent control” value was -0.0094%.

As for `CC(CNC1CCCCC1)OC(=O)c1ccccc1` (stereo unspecified), the fluorescence, % of fluorescent control is -0.124% [at 18.6 µM].

As to `C=CC(C)(O)CC/C=C(\C)CCC=C(C)C` (stereo unspecified), the molecule was called inactive.

Regarding `CCOc1ccccc1N`, the “fluorescence, % of fluorescent control” value is 0.195%.

On to `CCN[C@H]1CN(CCCOC)S(=O)(=O)c2sc(S(N)(=O)=O)cc21`, for which the fluorescence, % of fluorescent control is -0.117% [at 18.6 µM].

Turning to `C=CCCCCCCCCO`, the “fluorescence, % of fluorescent control” value was -0.0232%.

Turning to `CC(C)C1=CC2=CC[C@@H]3[C@](C)(CCC[C@@]3(C)C(=O)O)[C@H]2CC1`, the call was inactive.

For the molecule `CC1(C)O[C@@H]2C[C@H]3[C@@H]4CCC5=CC(=O)CC[C@]5(C)[C@@]4(F)[C@@H](O)C[C@]3(C)[C@]2(C(=O)CCl)O1`, the fluorescence, % of fluorescent control was -0.0673% [at 18.6 µM].
